Experimental findings from PubChem BioAssay (NCI) are described below.

The panel holds about 83,000 compounds, 20% with a hit somewhere; the sample as a whole holds those more often.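 Method: cells in 96-well plates; compound added at one concentration; 48 h incubation; percent growth measured; values under 10 scored active.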 Values without a mark were called inactive. Activity calls are given as the source filed them.

Some test systems named below: NCI-H23 lung; NCI-H226 lung; NCI-H322M lung; HOP-62 NSCLC; NCI-H460 lung; HOP-92 NSCLC; NCI-H522 lung; A549/ATCC NSCLC; 786-0 renal; COLO 205 colon.
What all share (assay): NCI-60 one-dose screen, 48 h (100 = growth as untreated, 0 = no growth, -100 = all killed)
Settings in all cases: 10 µM unless noted

`COc1cc(-c2nn(-c3ccc(Br)cc3)cc2CO)ccc1O`: the growth with NCI-H23 lung was 95.2%; in the assay with NCI-H226 lung, 105%; in the assay with NCI-H322M lung, 93.8%; with HOP-62 NSCLC, 95.4%; in the assay on NCI-H460 lung, 101%; in the assay with HOP-92 NSCLC it was 90.8%. The growth with NCI-H522 lung is 72.1%; with A549/ATCC NSCLC, 78.1%; with 786-0 renal, 95.6%; with COLO 205 colon, 119%.
On to `O=C1c2ccccc2C(=O)c2c1oc1c2c(=O)[nH]c2ccc(Cl)cc21`, for which the growth with NCI-H23 lung was 21.2%; with NCI-H226 lung, -28.8% (active); with NCI-H322M lung, 14%; in the assay on HOP-62 NSCLC, -38.7% (active); in the assay on NCI-H460 lung, -69.7% (active); with HOP-92 NSCLC, -37.2% (active). Moreover, the growth in the assay with NCI-H522 lung is -16.8% (active); in the assay with A549/ATCC NSCLC it was -0.0514% (active); with 786-0 renal, 2.5% (active); with COLO 205 colon, 85.7%.
On to `CSc1nc(-c2ccco2)c2c(N)[nH]nc2n1`, for which the growth with NCI-H23 lung was 97.7%; in the assay with NCI-H226 lung it was 102%; in the assay on NCI-H322M lung it was 97.8%; with HOP-62 NSCLC, 84.6%; in the assay with NCI-H460 lung it was 97.6%; in the assay on HOP-92 NSCLC it was 109%. Also, the growth in the assay with NCI-H522 lung was 79.4%; in the assay with A549/ATCC NSCLC, 100%; with 786-0 renal, 93.4%; with COLO 205 colon, 123%.
With `COc1ccc2nc(-c3ccc(Cl)cc3)cc(-c3nnc(SC/C(=N/O)c4ccccc4)o3)c2c1`, the growth in the assay with NCI-H23 lung was 26.1%; with NCI-H226 lung, 42.7%; in the assay with NCI-H322M lung, 67.9%; in the assay with HOP-62 NSCLC, 59.4%; in the assay with NCI-H460 lung, 29.6%; in the assay with HOP-92 NSCLC, 60.7%. The growth was 45.7% with NCI-H522 lung, 37.3% in the assay with A549/ATCC NSCLC, 24.9% with 786-0 renal and 31.5% in the assay with COLO 205 colon.
As to `CCN1CCN(c2ccc(NC(=O)Nc3nc4ccc(-c5ccccc5OC)cc4s3)cc2)CC1`, the growth with NCI-H23 lung was -16.8% (active); in the assay on NCI-H226 lung, 56.6%; with NCI-H322M lung, -86% (active); with HOP-62 NSCLC, -66.2% (active); in the assay with NCI-H460 lung it was -64.4% (active); in the assay with HOP-92 NSCLC, 2.16% (active). The growth was -78.1% (active) in the assay with NCI-H522 lung, -77.1% (active) with A549/ATCC NSCLC, -80.7% (active) with 786-0 renal and -73.2% (active) with COLO 205 colon.
For the compound `COc1cc2c(cc1OC)C(Sc1ccc(Cl)cc1)c1c(nc(N)c(C#N)c1N)O2` (stereo not given), the growth was -20.2% (active) with NCI-H23 lung; 16.2% in the assay with NCI-H226 lung; 42.1% in the assay on NCI-H322M lung; 63% with HOP-62 NSCLC; -55% (active) with NCI-H460 lung; 20.1% in the assay with HOP-92 NSCLC. Besides, the growth with NCI-H522 lung was -67.6% (active); with A549/ATCC NSCLC it was 44.1%; in the assay on 786-0 renal, -17.1% (active); in the assay with COLO 205 colon, -65.6% (active).
Take `Nc1c(C(=O)Nc2ccccc2)sc2nc3c(cc12)CN(C(=O)OCc1ccccc1)CC3`: the growth with NCI-H23 lung was 62.6%; in the assay with NCI-H226 lung it was 82.7%; in the assay on NCI-H322M lung, 70%; in the assay with HOP-62 NSCLC, 44.4%; with NCI-H460 lung it was 34%; with HOP-92 NSCLC, 52.4%. The growth with NCI-H522 lung was 35.6%; in the assay on A549/ATCC NSCLC it was 50.2%; in the assay with 786-0 renal it was 50%; in the assay on COLO 205 colon, 55.3%.
Consider `[2H]c1nc(Nc2ncc3cc(C(=O)N(C)C)n(C4CCCC4)c3n2)c([2H])c([2H])c1N1C([2H])([2H])C([2H])([2H])NC([2H])([2H])C1([2H])[2H]`, for which the growth with NCI-H23 lung is 67.1%; with NCI-H226 lung it was 74.6%; in the assay with NCI-H322M lung, 71.5%; in the assay with HOP-62 NSCLC it was 52.3%; in the assay with NCI-H460 lung, 59.1%; with HOP-92 NSCLC, 65.8%. In addition, the growth with NCI-H522 lung is 61.8%; in the assay with A549/ATCC NSCLC it was 45%; in the assay with 786-0 renal it was 52.9%; with COLO 205 colon it was 28.1%.
Regarding `CCOCc1cc(C(C)(C)C)ccc1O`, the growth in the assay with NCI-H23 lung is 103%; in the assay on NCI-H226 lung, 97.4%; in the assay on NCI-H322M lung it was 106%; in the assay on HOP-62 NSCLC, 95.2%; in the assay with NCI-H460 lung it was 103%; with HOP-92 NSCLC it was 92.3%. The growth was 77.9% with NCI-H522 lung, 90.4% with A549/ATCC NSCLC, 97.6% in the assay on 786-0 renal and 114% in the assay with COLO 205 colon.
As to `CCOc1ccccc1C(=O)/C=C/c1cc2ccccc2[nH]c1=O`, the growth is -55.2% (active) with NCI-H23 lung; 8.19% (active) in the assay with NCI-H226 lung; -2.24% (active) in the assay on NCI-H322M lung; -33.5% (active) in the assay with HOP-62 NSCLC; -4.96% (active) in the assay on NCI-H460 lung; 0.541% (active) in the assay on HOP-92 NSCLC. Also, the growth in the assay with NCI-H522 lung was -38.6% (active); with A549/ATCC NSCLC it was 16.8%; with 786-0 renal it was -21.7% (active); in the assay on COLO 205 colon, -50.8% (active).
Consider `C=C1C(=O)O[C@H]2[C@H]1CC/C(COC(=O)CCCCCCCC(=O)OC/C1=C/CC[C@@]3(C)O[C@H]3[C@H]3OC(=O)C(=C)[C@@H]3CC1)=C\CC[C@@]1(C)O[C@@H]21`, for which the growth in the assay with NCI-H23 lung was 2.7% (active); in the assay on NCI-H226 lung, 47%; in the assay on NCI-H322M lung, 84.7%; with HOP-62 NSCLC, 79.2%; in the assay with NCI-H460 lung, 61.4%; in the assay with HOP-92 NSCLC, 17.9%. Besides, the growth was -71.1% (active) with NCI-H522 lung, 82.6% in the assay with A549/ATCC NSCLC, 4.86% (active) with 786-0 renal and -61.6% (active) in the assay with COLO 205 colon.
Consider `C#CCN1C(=O)c2ccccc2N(CC#C)C12CCN(Cc1cn(CC(=O)Nc3ccccc3C(N)=O)nn1)CC2`, for which the growth was 78.4% with NCI-H23 lung; 83.2% in the assay with NCI-H226 lung; 85% in the assay on NCI-H322M lung; 104% with HOP-62 NSCLC; 89.7% in the assay with NCI-H460 lung; 107% in the assay with HOP-92 NSCLC. Also, the growth with NCI-H522 lung is 67.7%; in the assay with A549/ATCC NSCLC, 92.3%; in the assay with 786-0 renal it was 81.1%; in the assay on COLO 205 colon it was 99.9%.
As for `COc1ccc2cc(/C=C3\N=C(c4cc(OC)c(OC)c(OC)c4)OC3=O)c(OC)nc2c1`, the growth was 101% in the assay on NCI-H23 lung; 107% with NCI-H226 lung; 107% in the assay on NCI-H322M lung; 88.9% in the assay on HOP-62 NSCLC; 111% in the assay on NCI-H460 lung; 97.7% in the assay on HOP-92 NSCLC. Besides, the growth with NCI-H522 lung is 82.3%; in the assay on A549/ATCC NSCLC, 96.7%; in the assay with 786-0 renal, 100%; in the assay with COLO 205 colon, 117%.
